Sampled rows, rich in hits. Any-hit rate of the full collection: about 21%.
Cycloheximide cs: counter-screen hit for Shiga toxin inhibitors, cycloheximide. cell reporter, cycloheximide protein synthesis inhibition counterscreen. max response, %. hit rate 12% among 300,000. AID 2314; in the data active = max response mostly above about 13%, no sharp cut-off; inactive = mostly below about 14%; also: read at 38.3 µM for the half of the compounds with a filed dose; 0% is about no effect
Pf growth 96h: inhibits malaria parasite growth, 96 h. Potency, µM (series often up to 28.7 µM), without a hit: at the highest dose activity change, negative = inhibition, most hits filed as inhibitors. AID 504834. P. falciparum luciferase reporter growth, 96 h. hit rate 6.9% among 320,000; also: potency is read from the fitted curve at half-maximal effect; % is scaled to controls: 0 for no effect and ±100 for the full control effect
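Luminescence readout: decreased luciferase signal marks inhibited growth of reporter-expressing P. falciparum in infected red cells (2% hematocrit, 0.05% parasitemia final), exposed to compound two generations (96 h, 37 C, 5% CO2).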
Shiga toxin inh: blocks Shiga toxin action in Vero cells; Vero cells, Shiga toxin protein synthesis inhibition reporter; inhibition, % at 38.7 µM; hit rate 9.2% among 290,000; in the data active = inhibition mostly above about 28%, no sharp cut-off; inactive = mostly below about 43%; also: 0% is about no effect
Pf growth 48h: P. falciparum growth inhibition at 48 hours (one generation); P. falciparum luciferase growth in erythrocytes, 48 h; Potency, µM (doses to about 28.7 µM), for inactives: at the top dose activity change, negative = inhibition, actives largely listed as inhibitors; hit rate 5.9% among 310,000; also: potency is read from the fitted curve at half-maximal effect; % is scaled to controls: 0 for no effect and ±100 for the full control effect
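In quantitative HTS format, infected erythrocytes bearing luciferase-reporter parasites were treated for a single generation at 37 C. Luminescence after adding detection reagent served as the growth measure.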
An asterisk follows results filed as active; ? = inconclusive; . = no result shown. Unless noted, calls follow the shape of the dose curve; as a rule, active = well fitted inhibition curve with a large enough effect; inconclusive = small, poorly fitted or top-dose-only effect, or another doubt; inactive = no such curve, though single readings can be large or run the other way.

SMILES	Cycloheximide cs	Pf growth 96h	Shiga toxin inh	Pf growth 48h
Cc1c(C(=O)N2CC(C(=O)N3CCCCC3)Oc3ccccc32)oc2ccccc12 (stereo unspecified)	.	13µM*	.	?
O=C(CNC1CC1)Nc1cc(C(F)(F)F)ccc1Cl	13	1.5µM*	12	1.2µM*
CCCCn1c(=O)c(C=Nc2ccc(Cl)cc2)c(O)n(Cc2ccco2)c1=O	-3	9.3µM*	-12	8.3µM*
O=C(Nc1cc(Cl)ccc1N1CCCC1)C1=NN(c2ccccc2)C(=O)CC1	1	9.3µM*	-5	-10%
O=C(Nc1ccnn1C1CCN(Cc2ccc(O)c(Cl)c2)CC1)C1CCCC1	8	?	-9	2.1µM*
CN(C)CCOc1ncnc2c1oc1ccccc12	1	.	2	11%
O=C(N/N=C1\CCCc2ccccc21)c1ccc([N+](=O)[O-])cc1	11	136%	39	75%
COc1ccc2nc(N3CCC(C)CC3)c(C#N)cc2c1	44*	.	92*	107%
Cc1ccc(-c2cc(C(=O)Nc3cc(C)on3)c3ccccc3n2)c(C)c1	13	?	13	?
CCN(C(=O)C(C)N1C(=O)/C(=C/c2ccco2)SC1=S)C1CCS(=O)(=O)C1 (stereo unspecified)	10	?	2	?
Cc1ccccc1C(=O)NC1CCN(CC(=O)N2CCCCC2C)CC1 (stereo unspecified)	-4	-16%	-4	16%
COc1ccccc1-c1cnn2c(NCCc3ccccc3)cc(C)nc12	34*	46%	75*	38%
CCCC[C@@H](CNC)NC[C@H](NCCCCC1CCCCC1)C(C)C	-8	1.7µM*	-18	?
Cc1ccc(C)c(NS(=O)(=O)c2ccc3c(c2)NC(=O)CO3)c1	-10	-28%	-8	6%
COc1ccccc1/C=N/NC(=O)c1ccc(Br)cc1	26*	-9%	19	4%
Cc1cccn2c(=O)nc(SCC(=O)N3CCN(c4ccccc4)CC3)nc12	.	-14%	.	-12%
COc1cc(OC)cc(C(=O)NNC(=O)NC2CCCCC2)c1	-1	10µM*	20	-9%
COc1ccc(S(=O)(=O)NCC(=O)N(CC(=O)NCC2CCCO2)Cc2ccc(F)cc2)cc1 (stereo unspecified)	5	-2%	-4	-4%
N#Cc1cc2c(nc1SC1CC(=O)N(c3ccccc3)C1=O)CCC2 (stereo unspecified)	83*	403%	115*	316%
CCn1cnc2c([N+](=O)[O-])c(NS(=O)(=O)c3ccc(C)cc3)ccc21	.	?	.	9%
COC(=O)Nc1ccc(S(=O)(=O)N2CCCCC2C(=O)NCc2ccco2)cc1 (stereo unspecified)	-4	-25%	3	.
CN(C(=O)CC1C(=O)NCCN1C/C=C/c1ccccc1)C1CCOCC1 (stereo unspecified)	-1	?	-6	0%
OC(CN1CCCCC1)CN(c1ccccc1)c1ccccc1 (stereo unspecified)	-2	9.3µM*	-16	.
COc1ccc(N2CCN(C(=O)CCCn3c(=O)[nH]c4ccsc4c3=O)CC2)cc1	-3	7.4µM*	-4	.
CC(NC(=O)CN(C)S(=O)(=O)c1ccc(Br)s1)c1ccccc1 (stereo unspecified)	36*	-12%	84*	6%
SMILES	Cycloheximide cs	Pf growth 96h	Shiga toxin inh	Pf growth 48h
CCn1nnc2cc(C(=O)NCC(c3ccccc3OC)N(C)C)ccc21 (stereo unspecified)	10	-14%	29	-26%
COc1cccc(CN2C(=O)C(C)N(C(=O)c3c(F)cccc3F)c3ccccc32)c1 (stereo unspecified)	3	6.6µM*	17	9.3µM*
COc1cc(OC)cc(-c2cc3nc(C)c(CCC(=O)O)c(C)n3n2)c1	-7	9.3µM*	-19	.
CCCn1c(C)cc(C(=O)CSc2nc3ccccc3c(=O)n2Cc2ccco2)c1C	49*	?	57*	30%
Cc1ccc(-c2nn(-c3cc(N4CCNCC4)ccc3[N+](=O)[O-])c(=O)c3ccccc23)cc1	-6	0%	-15	?
O=C(Nc1ccccc1)Nn1cnnc1	-4	-4%	-7	-2%
Cc1nc2ccn(Cc3ccccc3)c(=O)c2cc1C(=O)N1CCN(c2ccccc2)CC1	-3	78%	-5	-10%
O=C(COC(=O)c1cccnc1SCC(=O)NCc1ccccc1)NCc1ccccc1	11	.	4	17%
COc1ccc(CC(=O)N/N=C(\C)c2cccs2)cc1	11	-17%	15	4%
O=C(c1cc(S(=O)(=O)N2CCC3(CC2)OCCO3)ccc1F)N1CCCCC1	10	34%	2	-3%
CCOc1ccc(NC(=O)c2cc(S(=O)(=O)N3CCOCC3)cn2C)cc1	-4	106%	-2	-11%
CCOc1ccccc1N(CC(=O)Nc1ccc2c(c1)OCCO2)S(C)(=O)=O	-1	4.1µM*	25	-8%
O=C(COC(=O)c1cc[n+]([O-])cc1)Nc1cc([N+](=O)[O-])ccc1Cl	.	5%	.	19%
O=C(COc1ccc(Cl)cc1Cl)Nc1ccccc1NS(=O)(=O)c1cccs1	47*	15%	94*	46%
CCOC(=O)CCN1C(=O)c2ccccc2Sc2ncccc21	20	?	-9	3%
COc1ccc(-c2noc(CNC(=O)c3ccoc3C)n2)cc1OC	-3	5%	3	4%
Cc1ccc(CCNS(=O)(=O)c2ccc3c(c2)NC(=O)CCS3)cc1	-3	13µM*	-9	8%
CCc1cc2c(=O)[nH]c(CC(N)=O)nc2s1	-1	-14%	14	28%
CCN1CCN(c2cc(C)c3cc(NC(=O)c4ccccc4F)ccc3n2)CC1	14	4.7µM*	21	.
COc1ccccc1C1C2C(=O)N(c3ccccc3)C(=O)C2ON1c1ccccc1 (stereo unspecified)	3	8.3µM*	-18	1%
O=c1cc(-c2ccccc2)oc2ccccc12	.	123%	.	95%
CN(CCC#N)C(=O)COC(=O)/C=C/c1cccs1	4	-3%	27	3%
CC1(c2nnc(-c3ccncc3)o2)CC(c2ccc([N+](=O)[O-])cc2)=NO1 (stereo unspecified)	-5	9%	-6	76%
CCN1CCN(C(=O)CCc2nnc(CCCCc3ccccc3)o2)[C@@H](C)C1=O	10	?	23	2%
O=C(NCCS(=O)(=O)N1CCN(c2cccc(Cl)c2)CC1)c1cc(=O)c2ccccc2o1	6	23%	-7	12%
SMILES	Cycloheximide cs	Pf growth 96h	Shiga toxin inh	Pf growth 48h
Cc1nc2ccccc2n1CCOc1ccccc1	12*	-26%	21	0%
COc1cccc(C(=O)C[n+]2cccc3cc(OC)ccc32)c1	.	?	.	10µM*
CC1CC(C)CN(C(=O)c2ccc(C(=O)c3ccccc3)cc2)C1 (stereo unspecified)	.	7%	.	27%
C=CCn1c(C)cc(C(=O)CSc2nc3ccccc3c(=O)[nH]2)c1C	63*	?	90*	-40%
O=[N+]([O-])c1cccc(-c2nnc(-c3ccc4c(c3)OCO4)o2)c1	65*	157%	111*	216%
Cc1ccc(NC(=S)Nc2nc(CC(=O)Nc3ccccc3)cs2)cc1	14*	42%	15	-2%
CC(C)Nc1nc(NC(C)C)nc(SCCOC(=O)Nc2ccc(Cl)cc2Cl)n1	21*	1%	-6	-5%
Cc1nn(CC(=O)Nc2ccc(Cl)cn2)c(C)c1[N+](=O)[O-]	-5	-29%	-5	.
COc1ccc(NC(=O)CCC(=O)c2cccs2)c(OC)c1	31*	-5%	77*	12%
COc1ccc(N2CCN(C(=O)COC(=O)c3cnccn3)CC2)cc1	.	3%	.	-3%
CC(C)(C)n1nnnc1C(c1ccc(C(F)(F)F)cc1)N(Cc1ccccc1)Cc1ccco1 (stereo unspecified)	-3	9%	-8	?
CCS(=O)(=O)N1CCN(S(=O)(=O)c2ccc3c(c2)OCCO3)CC1	-2	?	20	0%
Cc1cc(C(=O)NN=C2CCCCCC2)c(C)o1	25*	40%	52*	-3%

From PubChem
